Where “and” joins values, the source holds several entries; their conditions need not be identical. Identical values can stand only once. Results filed as inconclusive are left out. A call without a number means that no potency is given here. Where a structure was tested more than once in an assay, its records may differ in their call. Calls of active or inactive are those of the source. Unless noted, calls follow the shape of the dose curve; as a rule, active = well fitted curve in the direction sought with a large enough effect in the repeat runs; inconclusive = weak or mixed curves; inactive = no such curve, though single readings can be large; an effect the other way counts as inactive or inconclusive.
Columns and labels:
[1] = qHTS assay to test for compound auto fluorescence at 535 nm (green) in HEK293 cells (AID 720680); also: potency is read from the fitted curve at half-maximal effect
[2] = qHTS assay to test for compound auto fluorescence at 460 nm (blue) in HEK293 cell free culture (AID 720681)
Procedure, shortened: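 Blue fluorescence (Ex 405/Em 460 nm, triamterene-equivalent) was read immediately after pin transfer of compound or DMSO into medium (DMEM, 10% FBS) without cells.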

[3] = qHTS assay to test for compound auto fluorescence at 535 nm (green) in HEK293 cell free culture (AID 720682); also: potency is read from the fitted curve at half-maximal effect
Procedure, shortened: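 DMEM + 10% FBS, cell-free; cpd or DMSO pinned in; Ex485/Em535 read; output as fluorescein-equivalent signal.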

[4] = qHTS assay to test for compound auto fluorescence at 590 nm (red) in HEK293 cell free culture (AID 720683)
Procedure, shortened: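 Red-channel autofluorescence of compounds in culture medium (DMEM, 10% FBS), no cells, measured at 540/590 nm. Rose Bengal sodium is the reference fluorophore for equivalence.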

[5] = qHTS assay to test for compound auto fluorescence at 590 nm (red) in HepG2 cell free culture (AID 720684); also: potency is read from the fitted curve at half-maximal effect
Procedure, shortened: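 Cell-free; medium MEM + 10% FBS; compound or DMSO added by pintool; read Ex 540/Em 590 nm; Rose Bengal sodium as red reference fluorophore.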

[6] = qHTS assay to test for compound auto fluorescence at 460 nm (blue) in HepG2 cell free culture (AID 720685)
Procedure, shortened: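 Cell-free plates of MEM plus 10% FBS received 23 nL compound or DMSO vehicle; blue-channel (405/460 nm) intensity scored against triamterene as reference fluorophore.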

[7] = qHTS assay to test for compound auto fluorescence at 535 nm (green) in HepG2 cell free culture (AID 720686); also: potency is read from the fitted curve at half-maximal effect
[8] = qHTS assay to identify small molecule antagonists of the glucocorticoid receptor (GR) signaling pathway - cell viability counter screen (AID 720693); also: nearly all actives have a fitted effect of over 55% in size
[9] = qHTS assay for identifying genotoxic compounds that show differential cytotoxicity against isogenic chicken DT40 cell lines with known DNA damage response pathways - Rev3 mutant cell line (AID 743014); also: nearly all actives have a fitted effect of over 55% in size; also: potency is read from the fitted curve at half-maximal effect
[10] = qHTS assay for identifying genotoxic compounds that show differential cytotoxicity against isogenic chicken DT40 cell lines with known DNA damage response pathways - Rad54/Ku70 mutant cell line (AID 743015); also: nearly all actives have a fitted effect of over 60% in size; also: potency is read from the fitted curve at half-maximal effect
[11] = qHTS assay to identify small molecule antagonists of the androgen receptor (AR) signaling pathway - cell viability counter screen (AID 743033; also: nearly all actives have a fitted effect of over 45% in size; also: potency is read from the fitted curve at half-maximal effect)
[12] = qHTS assay to test for compound auto fluorescence at 460 nm (blue) in HepG2 cells (AID 720687)
Procedure, shortened: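 Blue-channel autofluorescence (Ex/Em 405/460 nm, triamterene-equivalent) was measured after 1 hr compound exposure at 37 C, 5% CO2. Cells were HepG2, plated overnight at 37 C in MEM plus 10% FBS.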

[13] = qHTS assay for identifying genotoxic compounds that show differential cytotoxicity against isogenic chicken DT40 cell lines with known DNA damage response pathways - wild type cell line (AID 743012); also: nearly all actives have a fitted effect of over 60% in size; also: potency is read from the fitted curve at half-maximal effect
Procedure, shortened: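 Viability of DNA repair-proficient chicken DT40 cells was assessed by CellTiter-Glo luminescence following 40 h compound exposure at 37 C/5% CO2.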

[14] = qHTS assay to identify small molecule antagonists of the androgen receptor (AR) signaling pathway using the MDA cell line - cell viability counter screen (AID 743041; also: nearly all actives have a fitted effect of over 45% in size; also: potency is read from the fitted curve at half-maximal effect)
Procedure, shortened: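 Viability read by CellTiter-Fluor fluorescence in the same wells as the antagonist screen, added after 15.5 h of a 16 h, 37C exposure. Human breast carcinoma MDA-kb2 AR-luc cells, compounds co-dosed with agonist R1881.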

[15] = target: Glucocorticoid receptor (Homo sapiens) (UniProt P04150); test: qHTS assay to identify small molecule agonists of the glucocorticoid receptor (GR) signaling pathway (AID 720691; active = well fitted activation curve with a large enough effect in the signal ratio in the repeat runs, not every such curve was filed as active; the % refers to the signal ratio)
Glucocorticoid receptor (Homo sapiens), sequence (P04150 whole entry, looked up): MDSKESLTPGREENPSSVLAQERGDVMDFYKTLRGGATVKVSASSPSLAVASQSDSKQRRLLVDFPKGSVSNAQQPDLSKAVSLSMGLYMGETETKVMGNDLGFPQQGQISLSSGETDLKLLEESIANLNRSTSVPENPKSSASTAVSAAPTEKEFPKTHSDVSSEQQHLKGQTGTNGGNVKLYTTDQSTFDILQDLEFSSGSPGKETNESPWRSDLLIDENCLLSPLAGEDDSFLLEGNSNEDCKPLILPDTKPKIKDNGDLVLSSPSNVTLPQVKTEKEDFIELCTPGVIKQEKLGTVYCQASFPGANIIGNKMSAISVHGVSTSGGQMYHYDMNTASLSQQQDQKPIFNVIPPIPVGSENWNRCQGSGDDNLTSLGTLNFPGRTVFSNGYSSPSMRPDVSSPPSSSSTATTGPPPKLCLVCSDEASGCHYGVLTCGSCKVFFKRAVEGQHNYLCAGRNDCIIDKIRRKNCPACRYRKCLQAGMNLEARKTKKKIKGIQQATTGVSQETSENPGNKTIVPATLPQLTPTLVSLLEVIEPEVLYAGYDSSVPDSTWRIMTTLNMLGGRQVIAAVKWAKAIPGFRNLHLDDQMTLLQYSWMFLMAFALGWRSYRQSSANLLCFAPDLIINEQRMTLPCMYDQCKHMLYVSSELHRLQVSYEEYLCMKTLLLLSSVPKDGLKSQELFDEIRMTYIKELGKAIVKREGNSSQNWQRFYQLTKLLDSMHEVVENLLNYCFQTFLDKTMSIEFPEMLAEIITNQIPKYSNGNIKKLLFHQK
Procedure, shortened: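 Compounds in DMSO, alongside positive controls, were added to GR-bla HeLa reporter cells and incubated 18 h at 37 C; GRE-driven beta-lactamase was detected by fluorescence after 2 h with FRET substrate at room temperature.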

[16] = target: Glucocorticoid receptor (Homo sapiens) (UniProt P04150); test: qHTS assay to identify small molecule antagonists of the glucocorticoid receptor (GR) signaling pathway (AID 720692; active = well fitted inhibition curve with a large enough effect in the signal ratio in the repeat runs, not every such curve was filed as active; the % refers to the signal ratio)
Procedure, shortened: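 In a 1536-well cell format, compounds were added 4 h after seeding GR-bla HeLa cells, together with dexamethasone at 5 nM final; reporter activity was measured by FRET-substrate fluorescence following 18 h at 37 C.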

[17] = target: Androgen receptor (Homo sapiens) (UniProt P10275); test: qHTS assay to identify small molecule antagonists of the androgen receptor (AR) signaling pathway (AID 743035; active = well fitted inhibition curve with a large enough effect in the signal ratio in the repeat runs, not every such curve was filed as active; the % refers to the signal ratio)
Androgen receptor (Homo sapiens), sequence (P10275 whole entry, looked up): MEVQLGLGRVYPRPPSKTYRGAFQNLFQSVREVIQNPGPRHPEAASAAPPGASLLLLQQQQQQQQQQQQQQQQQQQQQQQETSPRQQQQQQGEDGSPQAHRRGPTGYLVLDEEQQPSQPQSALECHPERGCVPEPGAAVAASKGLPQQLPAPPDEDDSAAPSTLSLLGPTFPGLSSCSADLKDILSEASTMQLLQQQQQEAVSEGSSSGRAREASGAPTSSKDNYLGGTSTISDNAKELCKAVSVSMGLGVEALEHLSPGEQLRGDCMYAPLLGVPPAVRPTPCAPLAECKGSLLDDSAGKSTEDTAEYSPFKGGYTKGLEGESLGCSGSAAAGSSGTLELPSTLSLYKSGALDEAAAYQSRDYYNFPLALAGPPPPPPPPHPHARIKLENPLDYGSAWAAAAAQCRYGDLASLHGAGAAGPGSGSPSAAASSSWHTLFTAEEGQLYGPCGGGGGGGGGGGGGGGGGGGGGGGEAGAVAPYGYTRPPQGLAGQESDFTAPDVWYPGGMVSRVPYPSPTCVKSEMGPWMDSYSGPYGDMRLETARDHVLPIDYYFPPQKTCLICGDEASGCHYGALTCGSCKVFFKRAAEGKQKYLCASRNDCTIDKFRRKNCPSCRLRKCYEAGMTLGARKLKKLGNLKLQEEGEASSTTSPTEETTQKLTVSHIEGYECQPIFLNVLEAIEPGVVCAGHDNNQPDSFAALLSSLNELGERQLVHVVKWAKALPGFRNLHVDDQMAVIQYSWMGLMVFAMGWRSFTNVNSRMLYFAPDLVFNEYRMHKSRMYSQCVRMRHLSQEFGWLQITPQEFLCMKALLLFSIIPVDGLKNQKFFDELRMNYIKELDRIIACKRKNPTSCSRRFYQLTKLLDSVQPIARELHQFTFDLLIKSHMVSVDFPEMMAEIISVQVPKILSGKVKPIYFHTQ
Procedure, shortened: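 Reporter HEK293 cells were exposed to compounds and R1881 overnight (16 h, 37C); beta-lactamase activity was then quantified by FRET fluorescence.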

[18] = target: Androgen receptor (Homo sapiens) (UniProt P10275); test: qHTS assay to identify small molecule agonists of the androgen receptor (AR) signaling pathway (AID 743036; active = well fitted activation curve with a large enough effect in the signal ratio in the repeat runs, with a control signal flat, not every such curve was filed as active; the % refers to the signal ratio)
Procedure, shortened: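 Screening used 2,000 AR-bla HEK293 cells per well, treated 16 h at 37C with test compounds in DMSO alongside positive and DMSO-only controls; beta-lactamase activity was then read by LiveBLAzer B/G FRET fluorescence after 2 h at room temperature.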

[19] = target: Androgen receptor (Homo sapiens) (UniProt P10275); test: qHTS assay to identify small molecule agonists of the androgen receptor (AR) signaling pathway using the MDA cell line (AID 743040; also: nearly all actives have a fitted effect of over 20% in size)
Procedure, shortened: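 Luciferase agonist assay: 16 h compound exposure at 37C without CO2 in MDA-kb2 AR-luc cells, whose MMTV promoter responds to both AR and GR. Luminescence measured after 30 min room-temperature incubation with ONE-Glo.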

[20] = target: Androgen receptor (Homo sapiens) (UniProt P10275); test: qHTS assay to identify small molecule antagonists of the androgen receptor (AR) signaling pathway using the MDA cell line (AID 743042; also: nearly all actives have a fitted effect of over 55% in size)
Procedure, shortened: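 Antagonist mode: compounds plus R1881 agonist added to MDA-kb2 AR-luc cells, incubated 16 h at 37C. Luciferase reporter luminescence quantified, with multiplexed CellTiter-Fluor readout for cell viability.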
Tags tell the direction and shape of the fitted curve or compound fluorescence and quenching.

Compound	Potency [1]	Potency [2]	Potency [3]	Potency [4]	Potency [5]	Potency [6]	Potency [7]	Potency [8]	Potency [9]	Potency [10]	Potency [11]	Potency [12]	Potency [13]	Potency [14]	Potency [15]	Potency [16]	Potency [17]	outcome [18]	Potency [19]	Potency [20]
O=[Se](O)O	inactive	inactive	inactive	inactive	inactive	inactive	inactive	inactive	545 nM (active) and 4.16 µM (active)	244 nM (active) and 2.34 µM (active)	inactive									
C1COCCN1	inactive	inactive	inactive		inactive	inactive	inactive	inactive	inactive	inactive	inactive	inactive	inactive	inactive						
C=C[C@H]1CN2CC[C@H]1C[C@@H]2[C@@H](O)c1ccnc2ccc(OC)cc12	inactive	inactive	inactive	inactive	inactive	inactive	inactive	inactive	47.8 µM (active)	29.8 µM (active) and 60.1 µM (active)	inactive		29.8 µM (active)	inactive						
CC1=CC(C)(C)Nc2ccccc21	inactive	inactive	inactive		inactive	inactive	inactive	inactive	inactive	inactive	inactive	inactive	inactive and 66.8 µM (active)	inactive						
CC(C)(Oc1ccc(Cl)cc1)C(=O)O	inactive	inactive	inactive		inactive	inactive	inactive	inactive	inactive	inactive	inactive	inactive	inactive	inactive	inactive	inactive				
CC1(C)NC(=O)N(c2ccc([N+](=O)[O-])c(C(F)(F)F)c2)C1=O	inactive	inactive	inactive	inactive	inactive	inactive	inactive	inactive	10.6 µM (active) and 3.86 µM (active)	9.44 µM (active) and 3.44 µM (active)	inactive			61.1 µM (active)						
CCOC(=O)C(C)Oc1ccc(Oc2cnc3cc(Cl)ccc3n2)cc1 (configuration not stated)	inactive	inactive	inactive	inactive	inactive	inactive	inactive	inactive	inactive and 40.5 µM (active)	inactive and 45.5 µM (active)	inactive			inactive	inactive					
CC(=O)O[C@]1(C(C)=O)CC[C@H]2[C@@H]3C=C(Cl)C4=CC(=O)CC[C@]4(C)[C@H]3CC[C@@]21C	inactive	inactive	inactive		inactive	inactive	inactive	inactive	11.9 µM (active)	18.8 µM (active)	inactive	inactive	10.6 µM (active) and 27.3 µM (active)	inactive						
O=C1OC2(c3ccccc31)c1cc(I)c(O)c(I)c1Oc1c2cc(I)c(O)c1I	10 µM [fluorescent] (active) and 14.1 µM [fluorescent] (active) and 17.8 µM [fluorescent] (active)	inactive	12.6 µM [fluorescent] (active) and 8.91 µM [fluorescent] (active) and 15.8 µM [fluorescent] (active)		11.2 µM [fluorescent] (active) and 17.8 µM [fluorescent] (active) and 15.8 µM [fluorescent] (active)	inactive	11.2 µM [fluorescent] (active) [middle of 4 runs]	inactive	27.6 µM (active) and 11.7 µM (active)	17.4 µM (active) and 10.5 µM (active)	inactive	inactive	inactive and 9.33 µM (active)							
ClC/C=C/CCl	inactive	inactive	inactive		inactive	inactive	inactive	inactive	inactive	inactive	inactive			inactive						
COc1cc([C@H]2Oc3cc([C@H]4Oc5cc(O)cc(O)c5C(=O)[C@@H]4O)ccc3O[C@@H]2CO)ccc1O	inactive	inactive	inactive		inactive	inactive	inactive	inactive	inactive	29.8 µM (active) and 48.4 µM (active)	inactive	inactive		inactive	inactive	inactive				
CC1(C)C(C=C(Cl)Cl)C1C(=O)OCc1cccc(Oc2ccccc2)c1 (configuration not stated)	inactive	inactive	inactive		inactive	inactive	inactive	inactive	inactive	inactive	inactive			inactive	inactive	inactive	inactive	inactive	inactive	inactive
c1ccc2ncccc2c1	inactive	inactive	inactive	inactive	inactive	inactive	inactive	inactive	inactive	inactive	inactive			inactive	inactive	inactive				
CN(C)CCCN1c2ccccc2Sc2ccc(Cl)cc21	inactive	inactive	inactive	inactive	inactive	inactive	inactive		9.44 µM (active) and 27.3 µM (active)		24.5 µM (active)		9.44 µM (active) and 13.7 µM (active)	68.6 µM (active)						
C1CN(SSN2CCOCC2)CCO1	inactive	inactive	inactive		inactive	inactive	inactive	inactive	42.8 µM (active) and 27.3 µM (active)	19.3 µM (active)		inactive	27.3 µM (active)	inactive	inactive					
CC(=O)Nc1ccc2c(c1)Cc1cc(NC(C)=O)ccc1-2	inactive	inactive	inactive		inactive	inactive	inactive	inactive	inactive		inactive		inactive	inactive	inactive	inactive				
CC(=O)OC(C)C	inactive	inactive	inactive		inactive	inactive	inactive	inactive	inactive		inactive	inactive	inactive	inactive	inactive	inactive				
